Measured values reported in PubChem BioAssay (Tox21).
Records with an inconclusive call do not appear. The source made the active and inactive calls. Unless noted, calls come from the whole dose curve; as a rule, active = well fitted curve in the direction sought with a large enough effect in the repeat runs; inconclusive = weak or mixed curves; inactive = no such curve, though single readings can be large; an effect the other way counts as inactive or inconclusive.

Legend:
[1] = target: Luciferin 4-monooxygenase (Photinus pyralis) (UniProt P08659); assay: qHTS assay to identify small molecule inhibitors of firefly luciferase (AID 1224835); note: nearly all actives have a fitted effect of over 25% in size; note: potency is the fitted concentration of half-maximal effect; for activity change, negative = inhibition: series mostly up to about 120 µM
In short: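 Inhibition of purified Photinus luciferase is measured by luminescence. Substrate levels (D-luciferin, ATP) sit at their KM values. Each compound is tested in a concentration series.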

[2] = qHTS assay to identify small molecule agonists of the constitutive androstane receptor (CAR) signaling pathway - cell viability counter screen (AID 1224836); note: series mostly up to about 92 µM; nearly all actives have a fitted effect of over 45% in size
In short: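 Cells were seeded and incubated 4 hrs. Compounds were added across 15 concentrations together with PK11195 at 0.75 uM final. Plates were incubated 23 hrs at 37 C. CellTiter-Fluor was added and fluorescence measured.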

[3] = qHTS assay to identify small molecule antagonists of the constitutive androstane receptor (CAR) signaling pathway - cell viability counter screen (AID 1224837); note: series mostly up to about 92 µM; nearly all actives have a fitted effect of over 45% in size
In short: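 HepG2 cells stably expressing hCAR and a CYP2B6-2.2kb reporter were plated and pre-incubated 4 hr at 37 C/5% CO2, then given compounds at 15 concentrations plus 50 nM CITCO (final). After 23 hr, viability was read by CellTiter-Fluor fluorescence.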

[4] = target: Nuclear receptor subfamily 1 group I member 3 (Homo sapiens) (UniProt Q14994); assay: qHTS assay to identify small molecule antagonists of the constitutive androstane receptor (CAR) signaling pathway (AID 1224838); note: nearly all actives have a fitted effect of over 40% in size
In short: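 HepG2 cells stably co-transfected with hCAR and a CYP2B6-2.2kb luciferase reporter were seeded 4 h before compound addition at 15 concentrations. Cells were stimulated with 50 nM CITCO (final) for 24 h at 37 C; luciferase luminescence was then read.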

[5] = target: Nuclear receptor subfamily 1 group I member 3 (Homo sapiens) (UniProt Q14994); assay: qHTS assay to identify small molecule agonists of the constitutive androstane receptor (CAR) signaling pathway (AID 1224839); note: nearly all actives have a fitted effect of over 15% in size; note: potency is the fitted concentration of half-maximal effect;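 for activation: HepG2 cells stably carrying human CAR and a CYP2B6 luciferase reporter; series mostly up to about 92 µM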
In short: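 Cells were plated and incubated 4 hrs, then dosed with compounds at 15 concentrations. PK11195 was added to 0.75 uM final. After 24 hrs at 37 C, luciferase luminescence was measured.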

[6] = qHTS assay to identify small molecule antagonists of the estrogen related receptor signaling pathway with the pleiotropic PPARgamma coactivator (PGC) from Tox21 10K library - cell viability counter screen (AID 1224840; active = well fitted cell-killing curve with a large enough effect in the repeat runs, not every such curve was filed as active; note: nearly all actives have a fitted effect of over 40% in size)
In short: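 PGC/ERR cells were seeded at 2,000 cells/well and left 6 hours at 37 C/5% CO2 before pin-tool addition of compounds in DMSO. After 17.5 hours at 37 C, CellTiter-Fluor was added and fluorescence read 30 minutes later.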

[7] = target: Thyrotropin receptor (Homo sapiens) (UniProt P16473); assay: qHTS assay to identify small molecule agonists of the thyroid stimulating hormone receptor (TSHR) signaling pathway (AID 1224843; calls by dose curve; note: nearly all actives have a fitted effect of over 45% in size; note: potency is the fitted concentration of half-maximal effect)
In short: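 Screening of the Tox21 10K collection used HEK293 cells engineered with TSHR at 800 cells per well. After a 30-min room-temperature compound exposure, HTRF cAMP reagents were added and fluorescence recorded 1 h later.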

[8] = qHTS assay to identify small molecule agonists of the hypoxia (HIF-1) signaling pathway - cell viability counter screen (AID 1224844; calls by dose curve; note: nearly all actives have a fitted effect of over 50% in size)
In short: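 HRE-bla ME-180 cells in medium with 0.5% dialyzed FBS were preincubated 5 hrs at 37C, exposed to compounds for 17 hrs, then viability was read as CellTiter-Glo luminescence after 30 min at room temperature, in the reporter wells.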

[9] = qHTS assay to identify small molecule agonists of H2AX (AID 1224845; active = well fitted activation curve with a large enough effect in the signal ratio in the repeat runs, not every such curve was filed as active; the % refers to the signal ratio)
In short: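 Phospho-H2AX Ser139 measured by HTRF (ex 320 nm; em 665 and 620 nm) after 24 hr antibody incubation. Compounds, 15 concentrations, 0.76% DMSO, were applied to CHO-K1 cells for 3hr at 37C before lysis.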

[10] = qHTS assay to identify small molecule agonists of the hypoxia (HIF-1) signaling pathway (AID 1224846; active = well fitted activation curve with a large enough effect in the signal ratio in the repeat runs, not every such curve was filed as active; the % refers to the signal ratio)
In short: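 HRE-bla ME-180 cells (beta-lactamase reporter under hypoxia response element) were plated at 2,000 cells/well in medium with 0.5% dialyzed FBS, rested 5 hrs, then given compounds in DMSO for 17 hrs at 37C, 5% CO2. Reporter induction was read with CCF4-AM FRET substrate.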

[11] = qHTS assay to identify small molecule agonists of H2AX - cell viability counter screen (AID 1224847; calls by dose curve; note: top concentration of the series differs between compounds; nearly all actives have a fitted effect of over 30% in size)
In short: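 Cytotoxicity counter screen in wild-type CHO-K1 cells: a 3 hr compound treatment at 37C across 15 concentrations, followed by CellTiter-Glo luminescence to gauge viable cells.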

[12] = qHTS RealTime-Glo MT Cell Viability Assay in HepG2 cells - 24 hour (AID 1224867); note: nearly all actives have a fitted effect of over 50% in size
In short: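 Cells + NanoLuc/prosubstrate dispensed (600 cells/well) → 5 h at 37 C/5% CO2 → compounds in DMSO transferred → 40 h incubation at 37 C, luminescence read at 0, 8, 16, 24, 32, 40 h.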

[13] = qHTS RealTime-Glo MT Cell Viability Assay in HEK293 cells - 32 hour (AID 1224868); note: nearly all actives have a fitted effect of over 50% in size; note: potency is the fitted concentration of half-maximal effect; for activity change, negative = cytotoxic: top concentration of the series differs between compounds
In short: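 Tox21 10K qHTS, HEK293, 600 cells/well, RealTime-Glo reagent co-dispensed with cells; 5 h preincubation, compound by pintool, 37 C, luminescence at 0–40 h.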

[14] = qHTS RealTime-Glo MT Cell Viability Assay in HepG2 cells - 40 hour (AID 1224870); note: nearly all actives have a fitted effect of over 50% in size
In short: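 Real-time viability: cells seeded at 600 per well together with NanoLuc and cell-permeant prosubstrate, compounds added after 5 h incubation. Luminescence tracked at 0, 8, 16, 24, 32 and 40 h of exposure.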

[15] = qHTS assay to identify small molecule antagonists of the estrogen related receptor signaling pathway with the pleiotropic PPARgamma coactivator (PGC) from Tox21 10K library (AID 1224841; call rule not given here)
In short: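 PGC/ERR reporter cells were seeded at 2,000 cells/well and held 6 hours at 37 C/5% CO2 before pin-tool addition of compounds in DMSO. After 18 hours at 37 C, One-Glo was added and luminescence read after 30 minutes at room temperature.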

[16] = qHTS assay to identify small molecule agonists of the estrogen related receptor signaling pathway with the pleiotropic PPARgamma coactivator (PGC) from Tox21 10K library (AID 1224842); note: nearly all actives have a fitted effect of over 15% in size
In short: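 Luminescence from One-Glo (30 min, room temperature) measured after PGC/ERR cells had 18 h at 37 C with pinned compound (23 nL in DMSO). Cells had been seeded at 2,000 per well and pre-incubated 6 h.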

[17] = qHTS assay to identify small molecule antagonists of the estrogen related receptor (ERR) signaling pathway from Tox21 library (AID 1224848); note: nearly all actives have a fitted effect of over 50% in size
In short: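 Antagonist-mode screen of the Tox21 10K library in an NTP-provided ERR reporter cell line; 18 h compound exposure at 37 C, luminescence measured with ONE-Glo.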

[18] = A CellTox Green Cytotoxicity Assay to monitor cytotoxicity in HEK293 cells - 0 hour (AID 1224869); note: nearly all actives have a fitted effect of over 50% in size
In short: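 HEK293 cells premixed with CellTox Green dye were seeded at 600 cells/well and left 5 h at 37 C/5% CO2 before pin transfer of 23 nL compound in DMSO. Fluorescence from dye bound to dead-cell DNA was read during 40 h treatment.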

[19] = qHTS assay to identify small molecule antagonists of the estrogen related receptor (ERR) signaling pathway from Tox21 library - cell viability counter screen (AID 1224834); note: nearly all actives have a fitted effect of over 30% in size
In short: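 ERR reporter cells were plated 6 h before compound addition, then exposed to test compounds in DMSO for 17.5 h at 37 C. Viability was read as CellTiter-Fluor fluorescence after a 30-minute incubation at 37 C.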
% is set by controls: 0 for no effect and ±100 for the full control effect.

Nuclear receptor subfamily 1 group I member 3 (Homo sapiens), sequence (Q14994 whole entry, looked up): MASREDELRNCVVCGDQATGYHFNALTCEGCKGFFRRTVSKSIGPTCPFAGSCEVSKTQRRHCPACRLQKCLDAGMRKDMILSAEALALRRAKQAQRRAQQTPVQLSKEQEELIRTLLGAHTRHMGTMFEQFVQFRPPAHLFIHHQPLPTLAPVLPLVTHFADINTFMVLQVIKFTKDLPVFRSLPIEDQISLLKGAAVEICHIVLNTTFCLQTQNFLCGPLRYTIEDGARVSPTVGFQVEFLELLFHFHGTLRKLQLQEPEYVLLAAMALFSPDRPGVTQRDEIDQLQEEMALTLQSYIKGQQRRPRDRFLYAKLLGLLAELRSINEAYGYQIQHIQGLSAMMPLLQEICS
Luciferin 4-monooxygenase (Photinus pyralis), sequence (P08659 whole entry, looked up): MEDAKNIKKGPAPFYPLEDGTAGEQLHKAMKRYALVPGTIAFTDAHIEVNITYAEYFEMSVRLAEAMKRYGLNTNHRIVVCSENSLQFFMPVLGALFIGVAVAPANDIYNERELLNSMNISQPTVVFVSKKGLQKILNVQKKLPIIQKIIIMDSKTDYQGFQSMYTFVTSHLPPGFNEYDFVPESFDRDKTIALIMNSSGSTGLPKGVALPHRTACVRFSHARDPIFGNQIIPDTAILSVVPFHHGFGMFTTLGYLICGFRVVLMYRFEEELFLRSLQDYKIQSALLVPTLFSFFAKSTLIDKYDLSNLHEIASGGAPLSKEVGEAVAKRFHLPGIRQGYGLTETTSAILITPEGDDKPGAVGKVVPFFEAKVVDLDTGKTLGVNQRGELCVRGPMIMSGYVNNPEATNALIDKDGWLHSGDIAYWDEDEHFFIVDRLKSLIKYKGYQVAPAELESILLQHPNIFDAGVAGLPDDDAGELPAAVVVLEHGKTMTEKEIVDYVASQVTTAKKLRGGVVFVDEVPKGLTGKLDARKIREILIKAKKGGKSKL
Thyrotropin receptor (Homo sapiens), sequence (P16473 whole entry, looked up): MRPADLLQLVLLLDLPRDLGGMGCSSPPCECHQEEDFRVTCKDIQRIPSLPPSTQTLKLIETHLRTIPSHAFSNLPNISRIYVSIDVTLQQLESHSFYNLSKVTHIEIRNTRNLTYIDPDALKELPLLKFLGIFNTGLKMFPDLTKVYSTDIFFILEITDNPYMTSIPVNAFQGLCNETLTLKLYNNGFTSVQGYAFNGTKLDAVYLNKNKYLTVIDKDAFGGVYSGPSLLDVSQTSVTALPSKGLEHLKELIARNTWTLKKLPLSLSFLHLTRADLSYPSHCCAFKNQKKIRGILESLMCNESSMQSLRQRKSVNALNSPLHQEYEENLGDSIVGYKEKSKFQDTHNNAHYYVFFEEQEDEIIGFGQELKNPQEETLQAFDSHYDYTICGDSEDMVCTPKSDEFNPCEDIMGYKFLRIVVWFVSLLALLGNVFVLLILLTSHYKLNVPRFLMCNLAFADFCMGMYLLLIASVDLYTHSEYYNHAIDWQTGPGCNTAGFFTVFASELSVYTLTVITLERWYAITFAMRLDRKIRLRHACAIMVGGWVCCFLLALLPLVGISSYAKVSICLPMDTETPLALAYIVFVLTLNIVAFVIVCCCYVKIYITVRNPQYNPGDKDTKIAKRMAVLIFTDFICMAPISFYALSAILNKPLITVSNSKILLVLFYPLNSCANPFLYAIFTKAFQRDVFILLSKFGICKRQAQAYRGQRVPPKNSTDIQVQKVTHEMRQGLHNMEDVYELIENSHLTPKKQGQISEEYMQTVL

CCCCCCCCCCCCCCN(C)C
inactive: activity change, negative = inhibition [1] -3.07% [at 23.6 µM] | viability change, negative = cytotoxic [2] 5.26% [at 19 µM] | activity change, negative = cytotoxicity [3] -1.86% [at 19 µM] | activity, negative = inhibition [4] 21.5% [at 19 µM] | activation [5] -0.414% [at 19 µM] | viability change, negative = cytotoxic [6] -1.6% [at 19 µM] | activation [7] 2.75% [at 19 µM] | activity change, negative = cytotoxicity [8] -7.12% [at 15.8 µM] | activation (H2AX phosphorylation) [9] 0.821% [at 31.6 µM] | activation [10] -0.0233% [at 15.8 µM] | activity change, negative = cytotoxicity [11] 0.248% [at 31.6 µM] | activity change, negative = cytotoxicity [12] 1.14% [at 15.8 µM] | activity change, negative = cytotoxic [13] -30.2% [at 15.8 µM] | activity change, negative = cytotoxic [14] 10.3% [at 15.8 µM]

Nc1ccc(NC(=O)c2ccc(N)cc2)cc1
active: Potency [1] 40 µM
inactive: Potency [2] | Potency [3] | Potency [4] | Potency [5] | Potency [6] | Potency [15] | Potency [16] | Potency [8] | outcome [10] | Potency [11] | Potency [17] | Potency [12] | Potency [13] | Potency [18] | Potency [14]

Cc1cc(CCC(=O)OCCOCCOCCOC(=O)CCc2cc(C)c(O)c(C(C)(C)C)c2)cc(C(C)(C)C)c1O
active: Potency [7] 15 µM
inactive: Potency [1] | Potency [2] | Potency [3] | Potency [4] | Potency [5] | Potency [6] | Potency [9] | outcome [10] | Potency [11] | Potency [13] | Potency [18] | Potency [14]

Oc1ccc2c(c1)Cc1ccccc1-2
active: Potency [1] 31.7 µM | Potency [5] 61.1 µM | Potency [13] 19.5 µM
inactive: Potency [2] | Potency [3] | Potency [4] | Potency [6] | Potency [15] | Potency [16] | Potency [7] | Potency [9] | outcome [10] | Potency [17] | Potency [18]

CCCCCCCCCCCCCOS(=O)(=O)O
inactive: Potency [19] | Potency [2] | Potency [3] | Potency [6] | Potency [7] | Potency [9] | Potency [11] | Potency [12] | Potency [13] | Potency [18] | Potency [14]

COc1ccc(-c2cc(=S)ss2)cc1
active: Potency [1] 15.5 µM | Potency [5] 23.7 µM
inactive: Potency [2] | Potency [3] | Potency [4] | Potency [6] | Potency [7] | Potency [8] | Potency [9] | Potency [12] | Potency [18] | Potency [14]

CCOC(=O)N1CCC(Nc2ccc(Cl)cc2N)CC1
inactive: Potency [1] | Potency [2] | Potency [3] | Potency [4] | Potency [5] | Potency [6] | Potency [7] | Potency [9] | outcome [10] | Potency [11] | Potency [13] | Potency [18] | Potency [14]

O=C1[C@@H]2[C@H]3CC[C@H](C3)[C@@H]2C(=O)N1CCCCN1CCN(c2ncccn2)CC1
inactive: Potency [1] | Potency [2] | Potency [3] | Potency [4] | Potency [5] | Potency [6] | Potency [7] | Potency [8] | Potency [9] | outcome [10] | Potency [11] | Potency [12] | Potency [18] | Potency [14]

O=C(NC(Cc1cc(=O)[nH]c2ccccc12)C(=O)O)c1ccc(Cl)cc1 (centres undefined)
inactive: Potency [1] | Potency [2] | Potency [3] | Potency [4] | Potency [5] | Potency [6] | Potency [7] | Potency [9] | outcome [10] | Potency [12] | Potency [13] | Potency [18]
